# Screening data (PubChem BioAssay)
# A selection: hits, their analogues and other compounds. The true share with any hit is near 10%.
# HP1b chromo inh – HP1-beta chromodomain-methylated histone interaction inhibition; 390,000 compounds, 0.56% hits; AlphaScreen HP1-beta / biotin-H3K9me3 peptide binding; Potency, µM (doses to about 114 µM), inactives show at the highest dose activity change, negative = inhibition, most hits filed as inhibitors; P83916; also: nearly all actives have a fitted effect of over 70% in size
#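 Compound inhibition of the preformed complex between 50 nM HP1-beta and 50 nM biotinylated H3K9me3 peptide was read by AlphaScreen. Buffer was PBS pH 7.4 with 0.01% Tween-20. Incubations ran 30 min at room temperature, with 10 ug/mL donor/acceptor beads.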
# JMJD2A Tudor inh – blocks the human JMJD2A Tudor domain; O75164; AlphaScreen JMJD2A-Tudor / H3K4me3 peptide binding; Potency, µM (top dose mostly 114 µM), inactives show at the top dose activity change, negative = inhibition, actives largely listed as inhibitors; 390,000 compounds, 4.4% hits; also: % is scaled to controls: 0 for no effect and ±100 for the full control effect; nearly all actives have a fitted effect of over 50% in size
# BAZ2B inh – BAZ2B (human) inhibition; Q9UIF8; AlphaScreen BAZ2B-H3K14Ac peptide displacement; Potency, µM (series often up to 114 µM), for the others: top-dose activity change, negative = inhibition, actives largely listed as inhibitors; 360,000 compounds, 4.4% hits; AID 504333; also: % is scaled to controls: 0 for no effect and ±100 for the full control effect; nearly all actives have a fitted effect of over 60% in size
#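 AlphaScreen displacement: compounds (up to 110uM) incubated 30 min at room temperature with a preformed 50 nM BAZ2B/50 nM biotinylated H3K14Ac peptide complex in PBS pH 7.4 with Tween-20. Donor and acceptor beads at 10 ug/mL final added, 20 min light-protected before reading.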
# G9a inh – blocks human histone lysine methyltransferase G9a. AID 504332. Q96KQ7. G9a H3K9 monomethylation, AlphaScreen, 2 h. 350,000 compounds, 8.8% hits. Potency, µM (top dose mostly 102 µM), without a hit: at the top dose activity, negative = inhibition, actives largely listed as inhibitors; also: % is scaled to controls: 0 for no effect and ±100 for the full control effect; nearly all actives have a fitted effect of over 75% in size
#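 Enzyme 20 nM + cpd, 15 min RT; add b-H3K9 pep 500 nM / SAM 20 uM; 2 h RT; anti-H3K9me1 Ab 0.5 ug/mL + SA donor / anti-rabbit acceptor beads 20 ug/mL each, 10 min; AlphaScreen read.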
# GLS inh – glutaminase GLS (human) inhibition; O94925; GLS enzymatic activity, qHTS titration; Potency, µM (series often up to 45.5 µM), without a hit: top-dose activity change, negative = inhibition, most hits filed as inhibitors; 410,000 compounds, 0.21% hits; AID 624170; also: % is scaled to controls: 0 for no effect and ±100 for the full control effect
#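 Glutamate formation by hKGA was monitored fluorometrically using coupled glutamate oxidase, HRP and Amplex Red. Substrate was added as 1 mM L-glutamine solution; incubation was 30 min at RT after an initial read.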
# Active calls of the source: *; ? = inconclusive; / = not tested or not shown; [ ] = remark or other dose. Calls follow the shape of the dose curve; as a rule, active = well fitted curve in the direction sought with a large enough effect; inconclusive = small, poorly fitted or top-dose-only effect, or another doubt; inactive = no such curve, though single readings can be large; an effect the other way counts as inactive or inconclusive. Potency is read from the fitted curve at half-maximal effect.
SMILES,HP1b chromo inh,JMJD2A Tudor inh,BAZ2B inh,G9a inh,GLS inh
Oc1ccc(C=Nc2cccc3ccccc23)c(O)c1,-10%,-36%,-35%[0.457 µM],?,17%
O=C1Nc2ccccc2C12OCC(COc1ccc(Cl)cc1)O2 (configuration not stated),-18%,79µM*,10%,-7%[12.7 µM],1%
Cc1ccc(C(=O)C2=C(O)C(=O)N(Cc3ccco3)C2c2cccc(Cl)c2)o1 (configuration not stated),1%,25µM*,?,40µM*,-19%
CCOC(=O)c1c(NC(=S)NCc2ccccc2)sc2c1CCN(C(=O)OCC)C2,27%,-13%,1%,16%[59 µM],-1%
COc1ccc(/C(C)=N/NC(=O)CNC(=O)Cc2ccccc2)c(OC)c1,43%,-9%,2%,/,4%
COc1ccc(CN2CCN(Cc3ccccc3F)CC2)c(OC)c1,?,1.3µM*,20µM*,50µM*,-2%
Cc1ccc(-n2c(C)cc(C(=O)CSc3nncs3)c2C)cc1,-9%,?,-65%,?,-1%
CC(=O)c1cccc(OC(=O)c2ccc3c(=O)n4c(nc3c2)CCC4)c1,19%,-14%,-38%,7.1µM*,-4%
CC(=O)c1cc2c(cc1NC(=O)CN1CCCCC1C)OCO2 (configuration not stated),?,20µM*,79µM*,13µM*,15%
COc1ccccc1N(CC(O)CN1CCOCC1)S(=O)(=O)c1ccccc1 (configuration not stated),-1%,-15%,-9%,50µM*,6%
COc1ccc(-c2nn3c(C4CCCCC4)nnc3s2)cc1OC,?,-20%,23%,10µM*,-18%
COCCCn1c(C(=O)Nc2ccc3c(c2)OCO3)cc2c(=O)n3ccccc3nc21,10%,25µM*,-4%,-5%,?
COc1cc(/C=C2\SC(=S)N(NC(=O)c3ccccc3OC)C2=O)ccc1O,25µM*,?,20µM*,16µM*,18%
C=CCOc1cccc(C2C(C(=O)c3ccco3)=C(O)C(=O)N2Cc2cccnc2)c1 (configuration not stated),33%,-30%,9%,32µM*,-12%
CCN(CC)C(=O)c1[nH]cnc1C(=O)NCc1ccccc1,30%,-25%,/,/,20%
Cn1c(SCC(=O)Nc2ccccc2)nnc1-c1ccccc1,9%,-4%,1%,4%[59 µM],-14%
CCS(=O)(=O)Nc1ccc(C2=NN(C(=O)c3ccccc3)C(c3cccs3)C2)cc1 (configuration not stated),34%,-22%,79µM*,28µM*,0%
Cc1nc(C)c(-c2csc(NCc3ccco3)n2)s1,-18%,?,50µM*,?,-5%
Cc1sc2ccccc2[n+]1CC(=O)O,52%,?,-10%,?,-1%
CCN1CCN(C(c2cccc(Cl)c2)c2c(O)cc(C)n(CCOC)c2=O)CC1 (configuration not stated),26%[57 µM],-9%,7%,?,13%
Fc1ccc(-n2c(CN3CCCCC3)n[nH]c2=S)cc1,41%,?,-11%,45µM*,-16%
CC(C)(C)OC(=O)N/N=C/c1cccn1-c1ccc([N+](=O)[O-])cc1,?,?,?,8.9µM*,1%
COc1ccc(Nc2cc(C(=O)NCc3ccccc3)c3ccccc3n2)cc1OC,7%,-14%,/,3%[59 µM],3%
CCN(Cc1ccccc1)C(=O)C1CCN(C/C(C)=C/c2ccccc2)CC1,-24%,16µM*,?,35µM*,5%
CN1CCN(CC(=O)O)CC1,2%,?,?,35µM*,-1%
SMILES,HP1b chromo inh,JMJD2A Tudor inh,BAZ2B inh,G9a inh,GLS inh
Oc1ccc(Br)cc1/C=N/N1CCN(Cc2ccccc2)CC1,-20%,?,?,12%[0.501 µM],12%
O=c1[nH]c2ccc(NS(=O)(=O)c3ccc(Cl)cc3)cc2[nH]1,35%,-8%,-18%,56µM*,19%
Cc1cc(CNC(=O)c2cccc([N+](=O)[O-])c2C)c2ccccc2n1,32%,-5%,-18%,-33%,-19%
O=C(Nc1cccc(OCc2cc(=O)n3ccccc3n2)c1)Nc1cccc(C(F)(F)F)c1,18%[57 µM],-8%,2%,2%[59 µM],-5%
Cc1ccc(Nc2nc(-c3ccc(F)cc3)cs2)nc1,36%,2%,-24%,-2%[59 µM],1%
O=C(Nc1ccc(Cl)cn1)c1cccc2ccccc12,32%,8%,-6%,1%[0.501 µM],0%
Cc1ccc(-c2cnc(NCc3cc4c(cc3[N+](=O)[O-])OCO4)n2C)cc1C,?,32µM*,-14%,0%,13%
O=C(CN1CCN(c2ccccn2)CC1)N1c2ccccc2Sc2ccc(C(F)(F)F)cc21,16µM*,2µM*,22µM*,?,/
COc1ccc(CN(C)c2ccc(-c3nc(-c4ccc(OC)c(OC)c4)no3)cc2[N+](=O)[O-])cc1,29%,-18%,-5%,-6%[59 µM],4%
COc1cc(OC)cc(C(=O)NCC(=O)OCC(=O)N2c3ccccc3NC(=O)C2(C)C)c1,1%,-16%,?,-3%,11%
COc1cc2c(cc1OC)n(CC(=O)c1cc(C)ccc1C)c(=O)n1nc(CCn3nc(C)cc3C)nc21,5%,-18%,-4%,10%[59 µM],3%
COC(=O)Nc1ccc([N+](=O)[O-])cc1OC,23%,-11%,12%,14%,4%
COc1ccc(C(C)=O)cc1COC(=O)c1cc2ccccc2cc1O,-13%,-19%,-2%,45µM*,-15%
CC(C)(C)OC(=O)N1CCCC1C(=O)NC(Cc1ccccc1)C(=O)O (configuration not stated),42%,-7%[57.1 µM],-15%,17%[59 µM],6%
Cc1scc(CN2CCN(c3ccc(F)cc3)CC2)c1C,13%,?,-38%,?,10%
Cc1cc(-n2nc3ccccc3n2)c(O)c([N+](=O)[O-])c1,-7%,-29%,-35%,79µM*,0%
CCOC(=S)SCC(=O)N1CCc2cc(OC)c(OC)cc2C1C1C(=O)CC(C)(C)CC1=O (configuration not stated),10%,-33%,12%,45µM*,-11%
CN(C)CCN(C)C1CN(Cc2ccc([N+](=O)[O-])cc2)S(=O)(=O)C1 (configuration not stated),/,/,/,/,0%
Cc1cc(C(F)(F)F)nc(SCCN2CCOCC2)c1C#N,38%,-14%,2%,13µM*,2%
CCCN=C1N(C)C[C@@H]2[C@@H]3C(=O)N(C)C(=O)[C@@H]3[C@](C)(C(=O)OC)N12,29%,-5%,/,/,18%
COc1ccc(Br)cc1CN1CCN(S(=O)(=O)Cc2ccccc2)CC1,?,8.9µM*,-21%,20µM*,7%
COc1ccc(C)cc1NCc1cccc(OC)c1OC,?,6.3µM*,45µM*,7.9µM*,4%
